Screens: PubChem BioAssay, National Center for Advancing Translational Sciences (NCATS)
VDR inh: blocks the human vitamin D receptor. Potency, µM, without a hit: max response, negative = inhibition, actives largely listed as inhibitors. actives 0.93% (n = 400,000). VDR-SRC2-3 peptide fluorescence polarization, 2 h. P11473. AID 504847; further: on the % scale 0 is the no-effect control and ±100 the full control effect
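After 23 nl compound addition and a short centrifugation, plates sat for 2 hours at ambient temperature; polarization of fluorescence then indicated loss of VDR binding to peptide SRC2-3.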
JMJD2A Tudor: JMJD2A Tudor domain (human) inhibition | O75164 | AlphaScreen JMJD2A-Tudor / H3K4me3 peptide binding | Potency, µM (highest dose often 114 µM), without a hit: top-dose activity change, negative = inhibition, actives largely listed as inhibitors | actives 4.4% (n = 390,000) | AID 504339; further: on the % scale 0 is the no-effect control and ±100 the full control effect; nearly all actives have a fitted effect of over 50% in size
BAZ2B block: BAZ2B (human) inhibition | Q9UIF8 | AlphaScreen BAZ2B-H3K14Ac peptide displacement | Potency, µM (titrated, usually from 114 µM), for inactives: at the top dose activity change, negative = inhibition, hits mostly inhibitors | actives 4.4% (n = 360,000) | AID 504333; further: on the % scale 0 is the no-effect control and ±100 the full control effect; nearly all actives have a fitted effect of over 60% in size
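Multi-concentration screen (max 110 uM) measuring displacement of acetylated histone H3 peptide from BAZ2B by AlphaScreen, using 50 nM protein, 50 nM peptide and 10 ug/mL streptavidin donor plus Ni-chelate acceptor beads.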
PLK1 PBD block: PLK1 (human) polo-box domain binding inhibition; Potency, µM, for inactives: max response, negative = inhibition, usual class: inhibitors; actives 2.8% (n = 360,000); AID 720504; Plk1 PBD binding of FITC phosphopeptide, fluorescence polarization; further: series mostly up to about 57 µM; on the % scale 0 is the no-effect control and ±100 the full control effect; nearly all actives have a fitted effect of over 65% in size
Target sequence (P53350 whole entry, looked up, the tested form may be a part): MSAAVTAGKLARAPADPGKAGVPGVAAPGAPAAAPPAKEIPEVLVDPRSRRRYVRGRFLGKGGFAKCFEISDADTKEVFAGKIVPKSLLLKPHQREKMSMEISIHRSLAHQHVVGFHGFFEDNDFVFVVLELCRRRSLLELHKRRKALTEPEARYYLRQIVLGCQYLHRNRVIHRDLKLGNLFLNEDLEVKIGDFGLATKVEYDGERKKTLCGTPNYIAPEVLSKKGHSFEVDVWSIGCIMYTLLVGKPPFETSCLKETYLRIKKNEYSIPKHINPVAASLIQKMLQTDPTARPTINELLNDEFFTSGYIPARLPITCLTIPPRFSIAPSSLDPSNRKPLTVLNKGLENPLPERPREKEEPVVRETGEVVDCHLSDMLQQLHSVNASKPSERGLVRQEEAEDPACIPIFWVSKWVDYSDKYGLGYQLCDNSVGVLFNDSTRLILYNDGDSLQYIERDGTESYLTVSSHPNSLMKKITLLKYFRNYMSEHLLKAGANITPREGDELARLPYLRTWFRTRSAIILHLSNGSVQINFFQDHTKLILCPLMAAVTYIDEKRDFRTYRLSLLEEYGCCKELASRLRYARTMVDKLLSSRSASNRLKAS
G9a block: inhibitors of human histone lysine methyltransferase G9a; Q96KQ7; G9a H3K9 monomethylation, AlphaScreen, 2 h; Potency, µM (highest dose often 102 µM), without a hit: at the highest dose activity, negative = inhibition, most hits filed as inhibitors; actives 8.8% (n = 350,000); AID 504332; further: on the % scale 0 is the no-effect control and ±100 the full control effect; nearly all actives have a fitted effect of over 75% in size
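G9a (20 nM) was preincubated 15 min with compound, then reacted 2 h at room temperature with 500 nM biotin-H3K9 peptide and 20 µM SAM. Monomethyl-H3K9 detected by AlphaScreen using anti-H3K9me1 antibody.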
HP1b chromo inh: inhibitors of HP1-beta chromodomain binding to methylated histone tails | actives 0.56% (n = 390,000) | AID 540317 | AlphaScreen HP1-beta / biotin-H3K9me3 peptide binding | P83916 | Potency, µM (highest dose often 114 µM), for the others: at the highest dose activity change, negative = inhibition, actives largely listed as inhibitors; further: nearly all actives have a fitted effect of over 70% in size
Target sequence (P83916 whole entry, looked up): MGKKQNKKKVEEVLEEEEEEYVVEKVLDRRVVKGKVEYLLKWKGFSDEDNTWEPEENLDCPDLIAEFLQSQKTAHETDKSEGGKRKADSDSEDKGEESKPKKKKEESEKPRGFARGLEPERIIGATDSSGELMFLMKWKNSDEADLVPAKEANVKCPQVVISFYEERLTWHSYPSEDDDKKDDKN
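HP1-beta protein (50 nM final) preincubated 30 min at room temperature with biotinylated H3(1-18)K9me3 peptide (50 nM) in PBS pH 7.4, 0.01% Tween-20, then compound added for 30 min. AlphaScreen streptavidin donor/nickel chelate acceptor beads (10 ug/mL final), 30 min dark, luminescence read.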
An asterisk follows results filed as active; u = inconclusive; x = not tested or not shown; ! = not confirmed by another sample; [ ] = remark or other dose. Sampled rows, rich in hits. Any-hit rate of the full collection: about 11%. The call rests on the fitted dose curve; in most records, active means well fitted curve in the direction sought with a large enough effect; inconclusive means small, poorly fitted or top-dose-only effect, or another doubt; inactive means no such curve, though single readings can be large; an effect the other way counts as inactive or inconclusive. Potency means the concentration at half of the fitted maximal effect.

SMILES | VDR inh | JMJD2A Tudor | BAZ2B block | PLK1 PBD block | G9a block | HP1b chromo inh
O=C(CSc1nccc(=O)[nH]1)Nc1ccc(Oc2ccccc2)cc1 | -8.4% | -10.2% | -27.6% | -16.6% | u | 27.2%
Cc1cc2c(s1)c1cnn(Cc3cc(F)c(F)c(F)c3)c(=O)c1n2C | x | -19.2% | x | x | x | x
Cc1ccc(Nc2c(-c3cc(Br)ccc3F)nc3cc(C)ccn23)cc1 | 4.3% | -23.3% | u | x | u | u
CCCCCCN1C=CC=C/C1=C/C=C(C#N)C#N | -21.5% | u | 25.1µM* | u | 44.7µM* | -22.6%
COc1cc(C(C2=C(O)CC(C)(C)CC2=O)C2C(=O)CC(C)(C)CC2=O)cc(OC)c1OC (stereo not given) | u | -29.3%[57.1 µM] | u | 18.9µM* | u | -1.3%
O=c1c2[nH]c3ccc(Cl)cc3c2ncn1CCN1CCCCC1 | -0.5% | -12.0% | -7.5% | -5.2% | 8.8% | 29.8%
CCOc1cc(N2CCOCC2)c(OCC)cc1NC(=O)c1c(-c2ccccc2Cl)noc1C | 12.0% | 44.7µM* | 39.8µM* | 11.7% | 35.5µM* | u
CCCC1CC(=O)OC1(C)C(=O)CSc1n[nH]c(-c2ccccc2)n1 (stereo not given) | x | x | -26.6% | x | 11.2µM* | x
COC(=O)CCCCC1SCC2NC(=O)NC21O (stereo not given) | u | 0.891µM* | 2.24µM* | u | 8.91µM* | -95.0%
CCN(c1ccc(NC(=O)CSc2nnc3nc(C)cc(C)n23)cc1)C(C)C | -11.9% | -32.0% | u | -5.3% | 44.7µM* | -4.8%
O=C(N/N=C/c1cccnc1)c1ccccc1[N+](=O)[O-] | -17.9% | -3.4% | 7.9% | -1.9% | 10.4% | 25.0%
O=c1oc2ccccc2cc1-c1cn2cc(Cc3ccc(Br)cc3)sc2n1 | 22.3% | 1.0% | 2.8% | x | 9.0%[59 µM] | 29.7%
CCOC(=O)/C=C/CCC/C=C/C(=O)c1ccccc1 | 8.91µM* | x | x | x | x | x
COc1ccc(NC(=O)C2(C)CCN2CCOc2ccc(C)cc2)cc1OC (stereo not given) | x | x | x | -5.1% | x | x
COc1ccccc1Cn1c(CNS(=O)(=O)c2ccccc2Cl)nc2cccnc21 | 0.6% | -8.7% | -13.2% | x | 39.9%[59 µM] | 27.4%[57 µM]
CCCOc1ccc(C(=O)NCC(c2ccc(OC)cc2)N2CCCCC2)cc1 (stereo not given) | 1.5% | -28.3% | -11.1% | x | -9.1%[59 µM] | -4.5%
O=S(=O)(c1ccc(NC(=S)NCc2ccco2)cc1)N1CCCC1 | 0.6% | -19.7% | u | -13.1% | u | 11.0%
Cc1[nH]c(N=Nc2ccccc2)nc1N=Nc1ccccc1 | -0.9% | 7.94µM* | 6.31µM* | -0.9% | 7.94µM* | u
O=c1oc2ccccc2c(N2CCCC2)c1CN1CCCC1 | -0.9% | -10.7% | -0.6% | 0.1% | 56.2µM* | 34.9%
CN1CCN(C2CC(=O)N(c3ccc4c(c3)OCCO4)C2=O)CC1 (stereo not given) | -6.8% | u | u | 3.5% | 44.7µM* | 44.8%
O=S1(=O)C2CC3OC2(CC3c2ccc(F)cc2)CN1Cc1ccc(Cl)cc1 (stereo not given) | 6.0% | 8.3% | x | x | x | 16.2%
O=C(/C=C/c1cccs1)Nc1ccc(N2CCOCC2)c(S(=O)(=O)Nc2cc(Cl)ccc2Cl)c1 | -13.9% | -19.9% | -26.9% | -12.1% | 56.2µM* | 3.6%
Nc1ccccc1Nc1cccc(C(F)(F)F)c1 | -14.7% | u | 50.1µM* | -9.6% | 6.31µM* | u
COc1ccc(Br)cc1/C=N/NC(=O)CN1CCCCC1 | 11.6% | 1.3% | 2.2% | 4.7% | x | 25.9%
CCN(Cc1ccc(N(C)C)cc1)C(C)C(=O)Nc1ccc(S(=O)(=O)N2CCCC2)cc1 (stereo not given) | -25.4% | 31.6µM* | 39.8µM* | 6.7% | 20.3%[12.7 µM] | -26.8%
SMILES | VDR inh | JMJD2A Tudor | BAZ2B block | PLK1 PBD block | G9a block | HP1b chromo inh
Cc1sc2nc(C(C)Sc3n[nH]c(N)n3)[nH]c(=O)c2c1C (stereo not given) | x | x | -4.9% | x | 25.1µM* | x
O=C(CC1S/C(=N/N=C/C=C/c2ccccc2)NC1=O)Nc1ccc(C(=O)O)cc1 (stereo not given) | 21.2% | -17.4% | 79.4µM* | -2.3% | u | 23.7%
O=C(c1ccc(S(=O)(=O)Cc2ccccc2F)c([N+](=O)[O-])c1)N1CCCC1 | -9.2% | u | -22.2% | 23.8µM* | -39.7% | -8.0%
COc1cc(C2N(c3cc(C)on3)C(=O)C3CCCN32)cc(OC)c1OC (stereo not given) | 16.2% | u | 3.5% | 0.4% | -13.3%[59 µM] | -0.8%
Nc1ccccc1SCC(=O)Nc1ccc2c(c1)OCCO2 | -9.9% | -5.6% | -18.8% | u | 28.2µM* | 23.2%
CCN(CC(=O)Nc1c(F)cccc1F)C(=O)Cc1csc(-c2ccccc2)n1 | -6.0% | -23.4% | 7.7% | -14.3% | -33.0% | 8.5%
CC(C)(c1ccccc1)c1ccc(OCC(O)CNC2CCN(Cc3ccccc3)CC2)cc1 (stereo not given) | -4.7% | 2.82µM* | 50.1µM* | -9.1% | 39.8µM* | u
O=C(OCc1cnc(Cl)s1)c1c(F)cccc1F | -28.0% | u | 13.2% | 23.8µM* | 12.4% | 42.9%
CCOC(=O)c1c(C)nn(-c2ccc(NC(=O)c3c(C)noc3C)cc2)c1C | -10.0% | -10.6% | 5.7% | -9.3% | 44.7µM* | 14.8%
CC1(C)Cc2c(ccc3ccccc23)C(=O)N1 | -7.3% | -1.4% | 3.5% | -9.0% | -1.0%[12.7 µM] | 44.6%
O=C(COc1ccccc1[N+](=O)[O-])N/N=C/c1ccc(O)c([N+](=O)[O-])c1 | 12.6% | -20.1% | -19.6% | -11.5% | 50.1µM* | u
COc1ccc(NC(=S)NC(=O)c2csnn2)cc1 | -14.0% | -8.9% | -26.8% | 2.5% | 31.6µM* | 25.4%
CN(CCCN1CCCCC1)C(=O)c1cc(COc2ccc(F)cc2F)on1 | -1.6% | -16.8% | -16.5% | -7.0% | 44.6% | 22.1%
CCOC(=O)c1c(NC(=S)NNS(=O)(=O)c2ccc(Br)cc2)sc2c1CCCCC2 | u | -27.4% | -4.0% | 26.7µM* | x | 0.2%
Cc1ccc(C)c(CN2CCSCC2)c1 | 14.4% | 7.08µM* | u | -5.1% | x | -5.0%
Cc1oc(-c2ccc(Cl)cc2)nc1CN1CCC(C(=O)NCCCN2CCOCC2)CC1 | 4.8% | -9.0% | 4.4% | -7.4% | -13.0%[59 µM] | 24.6%
CC(C)C(OC(=O)c1cc2sccc2n1C)C(=O)NCC1CCCO1 (stereo not given) | -2.5% | -9.8% | 22.3% | -10.8% | -1.9% | 8.2%
OC(CN1CCCCC1)Cn1c2ccccc2c2cc(Br)ccc21 (stereo not given) | -9.6% | -20.4% | -5.4% | -15.5% | -8.9% | 43.8%
Nc1cc(N2CCCCC2)c([N+](=O)[O-])cc1Cl | -3.3% | u | u | 0.2% | u | -19.7%
COC(=O)C1=C(C)N(Cc2ccccc2)C(=NCCc2cccnc2)N[C@H]1c1ccc(Br)cc1 | -1.3% | 28.2µM* | 56.2µM* | -11.0% | -1.6%[12.7 µM] | 2.5%
CC(C)(CO)C(O)C(=O)NCCCC(=O)O (stereo not given) | 1.4% | x | x | x | x | x
O=C(C[N+]12CC[N+](CC(=O)c3ccc(F)cc3)(CC1)CC2)c1ccc(F)cc1 | -0.4% | -1.7% | 9.3% | u | -5.8% | 27.3%
CCC(C(=O)Nc1ccccc1Cl)n1nc(C)c2c(C)n(-c3ccccc3)nc2c1=O (stereo not given) | -10.5% | u | -24.2% | 21.2µM* | 30.2% | -14.9%
N/C(=N\OC(=O)/C=C/c1ccccc1)c1ccccn1 | 1.9% | -9.7% | -15.0% | -0.1% | -17.0% | 25.4%
